Inconclusive results are not listed. A number with no mark means an inactive call. Calls follow the shape of the full dose curve.
These compounds were tested against Retinoic acid receptor RXR-alpha (Homo sapiens) (UniProt P19793) (assay: qHTS assay to identify small molecule agonists of the RXR signaling pathway (AID 1159527; also: nearly all actives have a fitted effect of over 35% in size)). Details: HEK293T RXRa-UAS-bla, beta-lactamase ratio, 16 h; series mostly up to 76.8 µM; activation: at the top concentration.
Retinoic acid receptor RXR-alpha (Homo sapiens), sequence (P19793 whole entry, looked up): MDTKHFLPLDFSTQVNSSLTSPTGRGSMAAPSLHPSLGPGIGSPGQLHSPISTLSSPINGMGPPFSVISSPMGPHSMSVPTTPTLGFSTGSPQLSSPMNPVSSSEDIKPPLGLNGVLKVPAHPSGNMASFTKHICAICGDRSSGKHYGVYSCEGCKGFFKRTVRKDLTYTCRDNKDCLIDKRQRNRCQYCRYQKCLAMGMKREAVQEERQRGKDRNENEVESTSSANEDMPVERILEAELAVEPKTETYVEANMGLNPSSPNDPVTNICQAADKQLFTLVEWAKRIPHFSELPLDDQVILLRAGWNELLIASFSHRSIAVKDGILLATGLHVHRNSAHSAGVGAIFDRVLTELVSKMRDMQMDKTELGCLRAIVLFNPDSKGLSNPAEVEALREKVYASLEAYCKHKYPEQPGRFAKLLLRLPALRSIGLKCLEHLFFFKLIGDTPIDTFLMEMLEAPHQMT
How it was run: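 GeneBLAzer RXR-alpha-UAS-bla HEK 293T cells in medium with 2% charcoal-stripped FBS, pre-incubated 5 hr at 37 C, then exposed to compounds 16 hr. Beta-lactamase reporter read by FRET substrate, 2 hr room temperature, 460/530 nm emission.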
In the case of `ONc1ccccc1`, the “activation” value is reported as -3.15%.
With `CC(C)OC(=O)CCC(=O)OC(C)C` the “activation” value was 6.42%.
In the case of `CC(C)(CO)C(O)C(=O)NCCCO` (centres undefined), the “activation” value is reported as 10.6%.
For `Cn1c(=O)c2[nH]c(Br)nc2n(C)c1=O`, the “activation” value was 6.49% [at 35.3 µM].
For `COC(=O)CCCCC(=O)O`, the “activation” value was -10.2%.
In the case of `N[C@@H](Cc1ccc(O)cc1)C(=O)O`, the activation is reported as 0.71% [at 6.98 µM].
For `COc1ccc(CCO)cc1`, the “activation” value was 9.6%.
`C[C@@H](O)C(=O)O` was tested, and the “activation” value was 2.9%.
For `CCCc1ccc(O)cc1`, the “activation” value was -0.521%.
With `CC1(C)Oc2ccc(C#N)cc2[C@@H](N2CCCC2=O)[C@@H]1O` the “activation” value was 10.5% [at 35.3 µM].
With `CCC/C=C(\C=O)CC` the “activation” value was -0.345%.
With `CC(C)=CCC/C(C)=C/COC=O` the “activation” value was -6.15%.
With `O=C(CCCCC(=O)Nc1c(I)cc(I)c(C(=O)O)c1I)Nc1c(I)cc(I)c(C(=O)O)c1I` the “activation” value was 0.403% [at 35.3 µM].
In the case of `COP(=O)(O)OP(=O)(O)OC`, the “activation” value is reported as 8.21%.
In the case of `O=C(O)CCCCCC(=O)O`, the “activation” value is reported as 0.49%.
`COS(=O)(=O)O` was tested, and the “activation” value was 3.77%.
`C[C@]12CCC(=O)C=C1CC[C@H]1[C@@H]3CC[C@](O)(C(=O)CO)[C@@]3(C)C[C@H](O)[C@@]12F` was tested, and the “activation” value was 9.12% [at 35.3 µM].
With `CCCCCCCCCOC(=O)CCCCC(=O)OCCCCCCC` the “activation” value was 8.28%.
In the case of `O=C1NC(c2ccccc2)(c2ccccc2)C(=O)N1COP(=O)(O)O`, the “activation” value is reported as -0.241% [at 35.3 µM].
For `[O-][n+]1cccc(/C(Cl)=N/OC[C@@H](O)CN2CCCCC2)c1`, the “activation” value was 1.07% [at 35.3 µM].
With `CC(C)NC(=O)c1ccc(C=O)cc1` the “activation” value was -5.11% [at 35.3 µM].
Work on `O=C1c2ccccc2C(=O)c2cc(Cl)ccc21` yielded an activation of 2.02% [at 6.98 µM].
For `CCc1occc(=O)c1O`, the “activation” value was 0.367%.
`CC(C)[C@H]1CC[C@H](C)C[C@@H]1O` was tested, and the “activation” value was 2.03%.

From PubChem BioAssay (Tox21)
% is scaled to controls: 0 for no effect and ±100 for the full control effect.
